# Experimental data reported in PubChem BioAssay (Tox21).
# Unmarked numbers belong to inactive results. Results filed as inconclusive are left out. A call without a number means that no potency is given here. The source made the active and inactive calls. Unless noted, calls come from the whole dose curve.
# What was measured:
# [1] = Nuclear factor erythroid 2-related factor 2/antioxidant responsive element (Nrf2/ARE) small molecule agonists: qHTS cell viability counter screen in human keratinocytes (AID 1919968; active = well fitted curve in the direction sought with a large enough effect in the repeat runs; an effect the other way counts as inactive or inconclusive; note: nearly all actives have a fitted effect of over 55% in size; note: potency is the fitted concentration of half-maximal effect)
# Summary of the method: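 HaCaT ARE reporter line, 1,500 cells/well; 5 h settle, 37 C/5% CO2; cpd in DMSO pinned; 23 h exposure; CellTiter-Fluor, 1 h; fluorescence.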
# [2] = Nuclear factor erythroid 2-related factor 2/antioxidant responsive element (Nrf2/ARE) small molecule agonists: luciferase reporter gene qHTS assay in human keratinocytes (AID 1919969); note: nearly all actives have a fitted effect of over 35% in size; note: potency is the fitted concentration of half-maximal effect
# [3] = target: Gonadotropin-releasing hormone receptor (Homo sapiens) (UniProt P30968); test: Human gonadotropin-releasing hormone receptor (GnRHR) small molecule agonists, calcium flux assay in GnRHR-HEK293 cells (AID 1920063); note: nearly all actives have a fitted effect of over 35% in size; note: potency is the fitted concentration of half-maximal effect
# Summary of the method: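 GnRHR-HEK293, 1500 cells/well, 18 h 37 C/5% CO2; Ca dye 1 h 37 C; cpd pinned (DMSO), agonist mode; kinetic FL 480/540, 3 min, 1 s reads; 15 conc, n=3.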
# [4] = target: KiSS-1 receptor (Homo sapiens) (UniProt Q969F8); test: Human kisspeptin (KISS1R) small molecule agonists, calcium flux assay in KISS1R-HEK293 cells (AID 1920064; active = well fitted curve in the direction sought with a large enough effect in the repeat runs; an effect the other way counts as inactive or inconclusive; note: potency is the fitted concentration of half-maximal effect)
# Summary of the method: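 Stable human KISS1R HEK293 line; 18 h plating, 37 C/5% CO2; calcium dye 1 h 37 C; compound pin transfer; kinetic fluorescence Ex/Em 480/540, 3 min.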
# [5] = G protein-coupled receptor (GPCR) small molecule agonists, calcium flux assay: HEK293 wild type cell line counter screen (AID 1920065); note: potency is the fitted concentration of half-maximal effect
# Summary of the method: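 Kinetic fluorescence at Ex/Em 480/540, recorded every second over 3 min, served as the read-out after compound addition. Each compound was tested at 15 concentrations in triplicate on cells pre-loaded with calcium dye for 1 h.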
# [6] = p53 small molecule agonists, cell-based qHTS assay with human liver microsomes (AID 1963577);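 note: p53 response element beta-lactamase reporter cells with liver microsomes plus NADPH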
# Summary of the method: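 HLM-supplemented p53RE-bla reporter assay: 16 h compound exposure at 37 C, microsomes and NADPH each 0.5 mg/mL final, read by fluorescence intensity.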
# [7] = p53 small molecule agonists, cell-based qHTS assay with rat liver microsomes (AID 1963578)
# Summary of the method: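 Quantitative HTS of the Tox21 10K library: p53RE-bla cells, rat liver microsomes plus NADPH at 0.5 mg/mL final each, 16 h at 37 C, beta-lactamase fluorescence detection.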
# [8] = p53 small molecule agonists, cell-based qHTS assay with human liver microsomes: qHTS cell viability counter screen (AID 1963579); note: nearly all actives have a fitted effect of over 45% in size; note: potency is the fitted concentration of half-maximal effect
# Summary of the method: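 Viability of p53RE-bla cells is measured as CellTiter-Glo luminescence following a 16 h, 37 C incubation with compound, liver microsomes from human donors and NADPH.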
# [9] = p53 small molecule agonists, cell-based qHTS assay with rat liver microsomes: qHTS cell viability counter screen (AID 1963580); note: nearly all actives have a fitted effect of over 45% in size; note: potency is the fitted concentration of half-maximal effect
# Summary of the method: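 Viability is assessed in parallel with the p53 reporter read: HCT-116 p53RE-bla cells receive compounds plus rat microsomes and NADPH (0.5 mg/mL final apiece), incubate 16 h at 37 C, and then CellTiter-Glo luminescence is recorded.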
# [10] = p53 small molecule agonists, cell-based qHTS assay: qHTS cell viability counter screen (AID 1963581); note: nearly all actives have a fitted effect of over 45% in size; note: potency is the fitted concentration of half-maximal effect
# Summary of the method: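 HCT-116 p53RE-bla cells, 4,000/well, plated 5 h before compound pin transfer; 16 h at 37 C; bla substrate 2 h RT; then CellTiter-Glo, 30 min RT, luminescence.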
# [11] = target: 5-hydroxytryptamine receptor 2A (Homo sapiens) (UniProt P28223); test: 5-hydroxytryptamine receptor 2A (HTR2A) small molecule agonists, cell-based qHTS assay (AID 1963587); note: nearly all actives have a fitted effect of over 30% in size
# Summary of the method: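 CHO cells stably expressing human HTR2A, plated 18 h, loaded with calcium dye 1 h at 37 C. Agonist mode: compounds added and intracellular calcium fluorescence recorded kinetically for 2 min at 1 sec intervals.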
# [12] = target: Muscarinic acetylcholine receptor M1 (Homo sapiens) (UniProt P11229); test: Cholinergic receptor muscarinic 1 (CHRM1) small molecule agonists, cell-based qHTS assay (AID 1963589); note: nearly all actives have a fitted effect of over 35% in size
# Summary of the method: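 Human M1 in stable CHO line; 18 h plating, 1 h dye load 37 C; cpd added (agonist mode); Ca2+ fluorescence kinetic read, 1 s intervals; 15 conc, 3 runs.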
# [13] = target: Beta-2 adrenergic receptor (Homo sapiens) (UniProt P07550); test: Adrenergic beta2 receptor (ADRB2) small molecule antagonists, cell-based qHTS assay (AID 1963592); note: nearly all actives have a fitted effect of over 50% in size; note: potency is the fitted concentration of half-maximal effect; for activity change, negative = inhibition: series mostly up to about 92 µM
# Summary of the method: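 Cells (CHO, stable ADRB2 overexpression) incubated 18-20hr at 37C; compounds added from DMSO; agonist mix (1nM isoproterenol, 100uM IBMX, 25uM Ro-20-1724) added; 0.5hr RT; d2-cAMP and anti-cAMP-cryptate added; 1hr RT; 665/615 nm read.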
# [14] = target: D(2) dopamine receptor (Homo sapiens) (UniProt P14416); test: Dopamine D2 receptor (DRD2) small molecule antagonists, cell-based qHTS assay (AID 1963595; active = well fitted inhibition curve with a large enough effect in the signal ratio in the repeat runs, with a control signal flat; the % refers to the signal ratio; note: potency is the fitted concentration of half-maximal effect)
# Summary of the method: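 Readout: HTRF cAMP, cAMP-d2 competing with cellular cAMP for anti-cAMP cryptate, read after 1 h. Cells: DRD2-HEK293. Conditions: 0.1 mM Ro20-1724, 12 nM quinpirole, 200 nM NKH477, 30 min RT.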
# [15] = target: 5-hydroxytryptamine receptor 2A (Homo sapiens) (UniProt P28223); test: 5-hydroxytryptamine receptor 2A (HTR2A) small molecule antagonists, cell-based qHTS assay (AID 1963586); note: nearly all actives have a fitted effect of over 45% in size
# Summary of the method: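 Antagonist-mode intracellular calcium assay: DOI (4 nM) added after 5 min compound pre-incubation at room temperature to dye-loaded HTR2A-CHO cells. Fluorescence followed for 3 min, sampled every second.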
# [16] = target: Muscarinic acetylcholine receptor M1 (Homo sapiens) (UniProt P11229); test: Cholinergic receptor muscarinic 1 (CHRM1) small molecule antagonists, cell-based qHTS assay (AID 1963588); note: nearly all actives have a fitted effect of over 40% in size
# Summary of the method: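 CHRM1-CHO calcium-flux assay, antagonist mode. Cells were seeded 18 h, dye-loaded 1 h at 37 C and given compound for 5 min at RT, then acetylcholine was added at 50nM. FDSS fluorescence was read 3 min; 15 concentrations, three runs.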
# [17] = target: D(2) dopamine receptor (Homo sapiens) (UniProt P14416); test: Dopamine D2 receptor (DRD2) small molecule agonists, cell-based qHTS assay (AID 1963594); note: nearly all actives have a fitted effect of over 35% in size; note: potency is the fitted concentration of half-maximal effect
# Summary of the method: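 HEK293 cells stably expressing human DRD2, pre-treated with PDE inhibitor Ro20-1724 (0.1 mM final) and compound 10 min at room temperature, then stimulated with NKH477 (200nM […]) for 30 min. cAMP read by HTRF (665/620 nm).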
# [18] = cAMP Responsive Elements (CRE) small molecule agonists, cell-based qHTS assay (AID 1963590)
# Summary of the method: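 HEK 293T CRE-bla, 2,000 cells/well, 18 h preincubation 37 C/5% CO2; cpds (DMSO) pinned, 3 h; LiveBLAzer B/G FRET substrate, 2 h RT.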
# [19] = cAMP Responsive Elements (CRE) small molecule antagonists, cell-based qHTS assay (AID 1963591; active = well fitted inhibition curve with a large enough effect in the signal ratio in the repeat runs, not every such curve was filed as active; the % refers to the signal ratio)
# Summary of the method: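 Beta-lactamase reporter read by FRET substrate (LiveBLAzer B/G) after 2 h at room temperature. CRE-bla HEK293T cells had received compound plus 0.25 uM (final) NKH477 for 3 h at 37 °C.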
# [20] = p53 small molecule agonists, cell-based qHTS assay (AID 1963582; active = well fitted activation curve with a large enough effect in the signal ratio in the repeat runs, not every such curve was filed as active; the % refers to the signal ratio)
# Summary of the method: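 Reporter line: p53RE-bla. Pre-incubation 5 h, 37 C, 5% CO2; compound (DMSO, pin tool) 16 h, 37 C; B/G FRET substrate 2 h RT; fluorescence intensity read.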
# Chain of D(2) dopamine receptor (Homo sapiens) (P14416 whole entry, looked up): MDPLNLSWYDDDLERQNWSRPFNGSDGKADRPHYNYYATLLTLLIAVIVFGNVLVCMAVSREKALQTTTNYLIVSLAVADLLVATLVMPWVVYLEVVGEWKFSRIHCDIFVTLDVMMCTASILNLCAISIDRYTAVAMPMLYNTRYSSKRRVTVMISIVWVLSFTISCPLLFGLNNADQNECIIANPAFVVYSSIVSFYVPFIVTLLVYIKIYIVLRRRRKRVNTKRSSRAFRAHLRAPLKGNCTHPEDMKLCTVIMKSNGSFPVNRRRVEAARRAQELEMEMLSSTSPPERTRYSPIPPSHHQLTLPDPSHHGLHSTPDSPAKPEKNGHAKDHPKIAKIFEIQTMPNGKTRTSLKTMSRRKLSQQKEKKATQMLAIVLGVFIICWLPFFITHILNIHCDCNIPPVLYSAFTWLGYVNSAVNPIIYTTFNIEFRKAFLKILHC
# Chain of Gonadotropin-releasing hormone receptor (Homo sapiens) (P30968 whole entry, looked up): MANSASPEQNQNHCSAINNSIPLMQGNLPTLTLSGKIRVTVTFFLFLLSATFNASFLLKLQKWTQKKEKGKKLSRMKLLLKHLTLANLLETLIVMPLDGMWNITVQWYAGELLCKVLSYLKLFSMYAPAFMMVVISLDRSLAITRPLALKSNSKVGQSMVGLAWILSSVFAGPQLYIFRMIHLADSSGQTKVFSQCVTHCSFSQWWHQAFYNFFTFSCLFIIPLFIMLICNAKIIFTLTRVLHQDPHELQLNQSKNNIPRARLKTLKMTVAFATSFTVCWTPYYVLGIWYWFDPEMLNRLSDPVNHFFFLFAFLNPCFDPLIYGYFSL
# Chain of Beta-2 adrenergic receptor (Homo sapiens) (P07550 whole entry, looked up): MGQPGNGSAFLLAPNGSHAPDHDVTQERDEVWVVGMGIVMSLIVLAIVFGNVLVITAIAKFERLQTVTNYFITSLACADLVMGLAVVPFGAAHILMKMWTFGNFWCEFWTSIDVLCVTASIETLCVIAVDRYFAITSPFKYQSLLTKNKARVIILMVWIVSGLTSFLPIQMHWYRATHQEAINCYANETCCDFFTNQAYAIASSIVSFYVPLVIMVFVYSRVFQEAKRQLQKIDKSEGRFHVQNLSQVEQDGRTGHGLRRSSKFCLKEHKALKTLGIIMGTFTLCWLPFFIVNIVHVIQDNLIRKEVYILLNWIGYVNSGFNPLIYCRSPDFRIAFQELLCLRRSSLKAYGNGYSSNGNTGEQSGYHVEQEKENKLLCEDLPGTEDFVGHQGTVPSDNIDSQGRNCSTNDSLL
# Chain of 5-hydroxytryptamine receptor 2A (Homo sapiens) (P28223 whole entry, looked up): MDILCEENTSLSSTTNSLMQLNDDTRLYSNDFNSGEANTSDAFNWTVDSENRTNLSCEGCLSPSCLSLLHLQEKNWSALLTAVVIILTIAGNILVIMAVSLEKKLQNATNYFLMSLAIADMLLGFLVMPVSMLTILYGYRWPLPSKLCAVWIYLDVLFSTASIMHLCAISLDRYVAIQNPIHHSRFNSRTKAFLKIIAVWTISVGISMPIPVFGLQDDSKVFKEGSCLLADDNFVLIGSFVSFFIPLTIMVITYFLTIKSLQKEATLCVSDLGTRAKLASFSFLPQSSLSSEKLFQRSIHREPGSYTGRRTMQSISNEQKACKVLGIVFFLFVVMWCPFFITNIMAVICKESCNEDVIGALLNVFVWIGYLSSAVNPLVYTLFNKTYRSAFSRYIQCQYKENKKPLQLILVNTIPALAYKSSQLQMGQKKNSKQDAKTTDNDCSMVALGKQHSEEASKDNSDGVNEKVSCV
# Chain of KiSS-1 receptor (Homo sapiens) (Q969F8 whole entry, looked up): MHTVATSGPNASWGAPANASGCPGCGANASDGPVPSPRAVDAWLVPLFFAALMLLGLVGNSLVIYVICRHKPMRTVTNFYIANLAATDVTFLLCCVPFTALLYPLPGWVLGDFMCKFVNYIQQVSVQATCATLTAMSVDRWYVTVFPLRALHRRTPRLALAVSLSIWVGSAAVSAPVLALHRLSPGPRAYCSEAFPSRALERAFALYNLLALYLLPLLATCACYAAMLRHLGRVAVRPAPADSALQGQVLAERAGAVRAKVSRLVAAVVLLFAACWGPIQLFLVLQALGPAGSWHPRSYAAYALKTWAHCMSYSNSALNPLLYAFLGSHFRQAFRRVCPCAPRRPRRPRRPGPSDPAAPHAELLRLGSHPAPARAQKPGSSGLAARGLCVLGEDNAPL
# Chain of Muscarinic acetylcholine receptor M1 (Homo sapiens) (P11229 whole entry, looked up): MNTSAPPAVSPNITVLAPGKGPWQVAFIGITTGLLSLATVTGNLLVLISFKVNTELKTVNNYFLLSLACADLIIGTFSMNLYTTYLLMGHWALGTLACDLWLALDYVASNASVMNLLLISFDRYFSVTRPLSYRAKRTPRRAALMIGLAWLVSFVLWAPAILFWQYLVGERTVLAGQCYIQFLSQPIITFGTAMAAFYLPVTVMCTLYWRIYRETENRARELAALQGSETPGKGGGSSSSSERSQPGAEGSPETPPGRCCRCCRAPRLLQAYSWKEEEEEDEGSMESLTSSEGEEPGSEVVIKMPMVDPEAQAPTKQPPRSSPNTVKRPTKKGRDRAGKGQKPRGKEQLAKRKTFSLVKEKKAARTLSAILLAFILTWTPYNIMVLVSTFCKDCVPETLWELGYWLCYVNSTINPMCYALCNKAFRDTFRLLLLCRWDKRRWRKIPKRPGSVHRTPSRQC
structure (smiles),measurement,setting,value
CC(C)(C)c1ccc(CSc2cnn(C(C)(C)C)c(=O)c2Cl)cc1,Potency,[1],inactive
same,Potency,[2],inactive
same,Potency,[3],inactive
same,Potency,[4],inactive
same,Potency,[5],inactive
same,Potency,[6],inactive
same,Potency,[7],inactive
same,Potency,[8],inactive
same,Potency,[9],inactive
same,Potency,[10],inactive
same,Potency,[11],inactive
same,Potency,[12],inactive
same,Potency,[13],inactive
same,Potency,[14],inactive
Cc1ccc2nc3sc(=O)sc3nc2c1,Potency,[1],3.66 µM (active)
same,Potency,[2],1.64 µM (active)
same,activity change,[3],"-0.0057% [at 11.8 µM, stronger effect = higher value]"
same,activation,[4],-1.66% [at 15.8 µM]
same,activation,[5],-0.174% [at 11.8 µM]
same,activation,[6],12.4% [at 13.5 µM]
same,activation,[7],0.351% [at 13.6 µM]
same,"activity change, negative = cytotoxicity",[8],4.93% [at 13.5 µM]
same,"activity change, negative = cytotoxicity",[9],-3.16% [at 13.5 µM]
same,"activity change, negative = cytotoxicity",[10],-2.54% [at 13.5 µM]
same,"activity, negative = inhibition",[15],8.83% [at 12.7 µM]
same,activation,[11],-3.01% [at 15.9 µM]
same,"activity, negative = inhibition",[16],5.56% [at 12.6 µM]
same,activation,[12],-0.991% [at 15.8 µM]
same,"activity change, negative = inhibition",[13],-4.14% [at 19 µM]
same,activation,[17],1.16% [at 19 µM]
same,"activity change, negative = inhibition",[14],0.198% [at 18.9 µM]
CC[C@]1(O)CC[C@H]2[C@@H]3CCC4=CCCC[C@@H]4[C@H]3CC[C@@]21C,Potency,[1],inactive
same,Potency,[2],inactive
same,Potency,[3],inactive
same,Potency,[4],inactive
same,Potency,[5],inactive
same,Potency,[6],inactive
same,Potency,[7],inactive
same,Potency,[8],inactive
same,Potency,[9],inactive
same,Potency,[10],inactive
same,Potency,[18],inactive
same,Potency,[19],inactive
same,Potency,[13],inactive
same,Potency,[17],inactive
same,Potency,[14],inactive
O=C(NC(=O)c1c(F)cccc1F)Nc1cc(Cl)c(Oc2ncc(C(F)(F)F)cc2Cl)c(Cl)c1,Potency,[1],inactive
same,Potency,[2],inactive
same,Potency,[3],inactive
same,Potency,[4],inactive
same,Potency,[5],inactive
same,Potency,[6],inactive
same,Potency,[7],inactive
same,Potency,[8],inactive
same,Potency,[9],inactive
same,Potency,[10],inactive
same,Potency,[15],inactive
same,Potency,[11],inactive
same,Potency,[16],inactive
same,Potency,[12],inactive
same,Potency,[13],inactive
same,Potency,[17],inactive
same,Potency,[14],inactive
CC(Oc1ccc(Oc2ncc(C(F)(F)F)cc2Cl)cc1)C(=O)O (centres undefined),Potency,[1],inactive
same,Potency,[2],inactive
same,Potency,[3],inactive
same,Potency,[4],inactive
same,Potency,[5],inactive
same,Potency,[6],inactive
same,Potency,[7],inactive
same,Potency,[8],inactive
same,Potency,[9],inactive
same,Potency,[10],inactive
same,Potency,[11],inactive
same,Potency,[16],inactive
same,Potency,[12],inactive
same,Potency,[13],inactive
same,Potency,[17],inactive
same,Potency,[14],inactive
C[C@@H]1CC[C@@]2(OC1)O[C@H]1[C@@H](O)[C@H]3[C@@H]4CC[C@H]5C[C@@H](O[C@@H]6O[C@H](CO)[C@H](O[C@@H]7O[C@H](CO)[C@@H](O)[C@H](O[C@@H]8OC[C@@H](O)[C@H](O)[C@H]8O)[C@H]7O[C@@H]7O[C@H](CO)[C@@H](O)[C@H](O[C@@H]8O[C@H](CO)[C@@H](O)[C@H](O)[C@H]8O)[C@H]7O)[C@H](O)[C@H]6O)[C@H](O)C[C@]5(C)[C@H]4CC[C@]3(C)[C@H]1[C@@H]2C,Potency,[1],8.17 µM (active)
same,Potency,[2],inactive
same,Potency,[3],0.735 µM (active)
same,Potency,[4],23.2 µM (active)
same,Potency,[5],41.3 µM (active)
same,Potency,[6],inactive
same,Potency,[7],inactive
same,Potency,[8],13.7 µM (active)
same,Potency,[9],13.7 µM (active)
same,Potency,[10],13.7 µM (active)
same,Potency,[19],inactive
same,Potency,[13],64.9 µM (active)
same,Potency,[17],51.5 µM (active)
same,Potency,[14],2.3 µM (active)
Clc1cccc(N2CCNCC2)c1,Potency,[1],inactive
same,Potency,[2],inactive
same,Potency,[3],inactive
same,Potency,[4],inactive
same,Potency,[5],inactive
same,Potency,[6],inactive
same,Potency,[7],inactive
same,Potency,[8],inactive
same,Potency,[9],inactive
same,Potency,[10],inactive
same,Potency,[16],inactive
same,Potency,[12],inactive
same,Potency,[18],inactive
same,Potency,[19],inactive
same,Potency,[14],inactive
Oc1ccc(Cc2ccc(O)cc2)cc1,Potency,[1],inactive
same,Potency,[2],inactive
same,Potency,[3],inactive
same,Potency,[4],inactive
same,Potency,[5],inactive
same,Potency,[6],inactive
same,Potency,[7],inactive
same,Potency,[8],inactive
same,Potency,[9],inactive
same,Potency,[20],inactive
same,Potency,[11],inactive
same,Potency,[16],inactive
same,Potency,[12],inactive
same,Potency,[18],inactive
same,Potency,[19],inactive
same,Potency,[13],inactive
same,Potency,[17],inactive
same,Potency,[14],inactive
N#CC(CCc1ccc(Cl)cc1)(Cn1cncn1)c1ccccc1 (centres undefined),Potency,[1],inactive
same,Potency,[2],inactive
same,Potency,[3],inactive
same,Potency,[4],inactive
same,Potency,[5],inactive
same,Potency,[6],inactive
same,Potency,[7],inactive
same,Potency,[8],inactive
same,Potency,[9],inactive
same,Potency,[10],inactive
same,Potency,[11],inactive
same,Potency,[12],inactive
same,Potency,[17],inactive
